Assay results published in PubChem BioAssay (NCI).
The panel holds about 79,000 compounds, 15% with a hit somewhere; the sample as a whole holds those more often. A number with no mark means an inactive call. Cut-off read from the data, not from the text of the source: active = growth inhibition above about 70%; inactive = the rest.

Assay: NCI Yeast Anticancer Drug Screen. Data for the mlh1 rad18 strain (AID 175)
Details: S. cerevisiae mlh1 rad18 strain growth inhibition; at 50.0 µM; active compounds read high
Outline: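 In this whole-cell yeast screen, a strain with altered DNA damage repair is challenged with compound, and its growth is measured against matched vehicle-treated controls.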

Row | Compound | growth inhibition
1 | NC(C(=O)O)c1ccc([N+](=O)[O-])cc1 (stereo not given) | -14.7%
2 | O=C1N(C[P+](c2ccccc2)(c2ccccc2)c2ccccc2)CCCN1C[P+](c1ccccc1)(c1ccccc1)c1ccccc1 | 12.3%
3 | CCCCC/C=N/Nc1nc(C)cc(=O)[nH]1 | 4.4%
4 | Cc1ccc(Cl)cc1N1C(=O)CC(Sc2ccccc2N)C1=O (stereo not given) | 20.2%
5 | CN1C(=O)CN2CCc3ccccc3C2c2cc(Cl)ccc21 (stereo not given) | 42.1%
6 | O=C(O)c1ccnc(Br)c1 | -14.2%
7 | O=C(CCl)Nc1ccc2c(c1)C(=O)c1ccc(NC(=O)CCl)cc1C2=O | 21.9%
8 | CC(CC(=O)c1ccccc1)c1ccccc1 (stereo not given) | 10.2%
9 | CCOC(=O)/C(C#N)=C/c1cccc(C)c1 | -6.55%
10 | Cc1ccc(Cl)cc1NC(=O)N(C)CCO | 22.7%
11 | N/N=C(/Cc1ccccc1)NNC(N)=S | -0.45%
12 | COc1ccc(-c2cc(-c3cc(-c4ccc(OC)cc4)nc(N)n3)nc(N)n2)cc1 | 9.8%
13 | CCCCC1C(=O)N(c2ccccc2)N(c2ccccc2)C1=O | -19.1%
14 | CCCCOC(=O)c1ccc(C(C)C)cc1 | 4.35%
15 | CC(C)OC(C(=O)O)c1ccccc1 (stereo not given) | 0%
16 | Cc1ccc(C(=O)c2ccccc2)c(C)c1 | 28.6%
17 | COc1ccccc1C1OC2=Nc3cc(C)c(C)cc3NC2C1=O (stereo not given) | 5.95%
18 | Cc1cc(C)cc(NCCC#N)c1 | -17.4%

Row | Compound | growth inhibition
19 | CCC/C=C(/C(C)=O)C(=O)OCC | -6.75%
20 | Nc1ccc(N=Nc2ccc(O)cc2)c(N)n1 | -4.7%
21 | Cc1cccc(CO)c1 | -22.1%
22 | Cc1cc(O)ccc1O | 42.3%
23 | c1ncc2[nH]cnc2n1 | 6.3%
24 | O=S(=O)(Cc1ccccc1)c1ccccc1 | 23.9%
25 | CC1C(=O)c2ccccc2CC1C(=O)O (stereo not given) | -21%
26 | N#CCCN(CCCN1CCOCC1)CN1C(=O)c2ccccc2C1=O | 19.4%
27 | O=C(NCc1ccco1)Nc1c(Cl)cc(Cl)cc1Cl | -3.6%
28 | CSC[C@H](NC(=O)COc1cccc2cnccc12)C(=O)NC(Cc1ccccc1)C(O)C(=O)N1CSC[C@H]1C(=O)NC(C)(C)C (stereo not given in full) | -51.4%
29 | O=C(O)c1ccccc1NCc1ccco1 | -5.7%
30 | COC(=O)c1ccccc1Br | 6.45%
31 | Oc1ccc(N=Nc2ccc(Br)cc2)c(O)c1 | 22.8%
32 | CCOc1ccc(/C=N/N=C(N)N)cc1OCC | -11.9%
33 | CCOc1ccc(I)cc1 | -11.7%
34 | C=CC(O)CCC (stereo not given) | -2.7%
35 | CC(=O)c1cc2c(cc1F)C(C)(C)CCC2(C)C | -18.6%
